Assay [1] is described as follows: NCI Yeast Anticancer Drug Screen. Data for the rad50 strain (AID 155).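 Further: 0% = growth of vehicle-only cultures of the same strain.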 The conditions noted are these: S. cerevisiae rad50 strain growth inhibition, hits give high values. A digest of the protocol:
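Compounds were tested on a yeast strain with an engineered DNA damage repair alteration; the reported value is growth inhibition normalised to vehicle treatment.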

Assay [2] can be described thus: NCI Yeast Anticancer Drug Screen. Data for the mec2-1 strain (AID 157). The settings on record: S. cerevisiae mec2-1 strain, hits give high values. A digest of the protocol: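 Cells of the genetically defined mec2-1 yeast strain are incubated with test compound. Inhibition of growth is calculated against vehicle-treated controls.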
Assay [3] can be described thus: NCI Yeast Anticancer Drug Screen. Data for the sgs1 mgt1 strain (AID 161).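 Further: 0% = growth of cultures given vehicle only.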 The conditions noted are these: S. cerevisiae sgs1 mgt1 strain, hits give high values. A digest of the protocol:
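Mutant yeast exposed to compound; growth scored against vehicle-only wells.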

The nature of assay [4]: NCI Yeast Anticancer Drug Screen. Data for the cln2 rad14 strain (AID 165).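 Further: 0% = growth equal to vehicle treated cultures.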 The settings on record: S. cerevisiae cln2 rad14 strain, hits give high values. A digest of the protocol:
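The screen exposed genetically defined yeast (cln2 rad14) to test compounds and scored growth inhibition relative to vehicle-treated controls.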

Assay [5] in a line: NCI Yeast Anticancer Drug Screen. Data for the bub3 strain (AID 167). The settings on record: S. cerevisiae bub3 mutant strain, hits give high values. A digest of the protocol:
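Growth of a checkpoint-deficient yeast mutant is measured after compound exposure. Values represent inhibition relative to vehicle.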

The nature of assay [6]: NCI Yeast Anticancer Drug Screen. Data for the mlh1 rad18 strain (AID 175). The conditions noted are these: S. cerevisiae mlh1 rad18 strain growth inhibition, hits give high values. A digest of the protocol: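 Compound-treated yeast growth, normalised to vehicle controls. Strain bears defined DNA repair mutations.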
Where [7] appears, read: at 5.0 µM (retest, dose inferred, filed as 0.5).
Where [8] appears, read: at 50.0 µM (retest, dose inferred, filed as 5.0).

The panel holds about 79,000 compounds, 15% with a hit somewhere; the sample as a whole holds those more often. Unmarked numbers belong to inactive results. The source made the active and inactive calls. No stated cut-off is given here; in the data, active means growth inhibition above about 70%; inactive means the rest.

As for `NCCC(N)P(=O)(O)O` (configuration not stated), the growth inhibition is -166% in assay [1] (setting [7]); -150% in assay [1] (setting [8]); 20.6% in assay [1] (at 50.0 µM); -46% in assay [2] (setting [7]); -48% in assay [2] (setting [8]); 16.2% in assay [2] (at 50.0 µM). Moreover, the growth inhibition in assay [3] (setting [7]) is -61%; in assay [3] (setting [8]), -60%; in assay [3] (at 50.0 µM), -3.9%; in assay [4] (setting [7]), -61%; in assay [4] (setting [8]) it was -51%; in assay [4] (at 50.0 µM), 16.6%. Besides, the growth inhibition in assay [5] (setting [7]) is -74%; in assay [5] (setting [8]), -71%; in assay [5] (at 50.0 µM), 13%; in assay [6] (setting [7]), -141%; in assay [6] (setting [8]), -111%; in assay [6] (at 50.0 µM) it was 0.45%.

Consider `CC(C)(CN1CCCCC1)C(=O)CC(SCCS(=O)(=O)O)c1ccc(Cl)c(Cl)c1` (configuration not stated), for which the growth inhibition in assay [1] (setting [7]) is 62%; in assay [1] (setting [8]) it was 97% (active); in assay [1] (at 50.0 µM), 95.8% (active); in assay [2] (setting [7]), 33%; in assay [2] (setting [8]) it was 97% (active); in assay [2] (at 50.0 µM), 94% (active). Also, the growth inhibition in assay [3] (setting [7]) is 33%; in assay [3] (setting [8]), 95% (active); in assay [3] (at 50.0 µM) it was 97.4% (active); in assay [4] (setting [7]), 38%; in assay [4] (setting [8]) it was 98% (active); in assay [4] (at 50.0 µM) it was 88.2% (active). Further, the growth inhibition in assay [5] (setting [7]) is 58%; in assay [5] (setting [8]) it was 99% (active); in assay [5] (at 50.0 µM) it was 98% (active); in assay [6] (setting [7]) it was 41%; in assay [6] (setting [8]), 97% (active); in assay [6] (at 50.0 µM) it was 97% (active).

Consider `Cc1ccccc1Sc1ncnc2ccccc12`, for which the growth inhibition was 2% in assay [1] (setting [7]); 34% in assay [1] (setting [8]); 85.5% (active) in assay [1] (at 50.0 µM); 3% in assay [2] (setting [7]); 49% in assay [2] (setting [8]); 73.8% (active) in assay [2] (at 50.0 µM). Moreover, the growth inhibition in assay [3] (setting [7]) was -13%; in assay [3] (setting [8]), 70% (active); in assay [3] (at 50.0 µM) it was 55.5%; in assay [4] (setting [7]), 1%; in assay [4] (setting [8]), -1%; in assay [4] (at 50.0 µM) it was 5.45%. Moreover, the growth inhibition in assay [5] (setting [7]) was -5%; in assay [5] (setting [8]), 7%; in assay [5] (at 50.0 µM), 37.6%; in assay [6] (setting [7]), -7%; in assay [6] (setting [8]), 48%; in assay [6] (at 50.0 µM), 70.9% (active).

For the compound `Nc1ccccc1SC(C[N+](=O)[O-])c1ccc2c(c1)OCO2` (configuration not stated), the growth inhibition is 82% (active) in assay [1] (setting [7]); 99% (active) in assay [1] (setting [8]); 98.8% (active) in assay [1] (at 50.0 µM); 72% (active) in assay [2] (setting [7]); 100% (active) in assay [2] (setting [8]); 99% (active) in assay [2] (at 50.0 µM). Moreover, the growth inhibition is 69% in assay [3] (setting [7]); 99% (active) in assay [3] (setting [8]); 99% (active) in assay [3] (at 50.0 µM); 45% in assay [4] (setting [7]); 99% (active) in assay [4] (setting [8]); 97% (active) in assay [4] (at 50.0 µM). Besides, the growth inhibition in assay [5] (setting [7]) is 80% (active); in assay [5] (setting [8]), 100% (active); in assay [5] (at 50.0 µM), 98.5% (active); in assay [6] (setting [7]) it was 65%; in assay [6] (setting [8]), 99% (active); in assay [6] (at 50.0 µM), 99% (active).

Turning to `N#Cc1cccc(C[P+](c2ccccc2)(c2ccccc2)c2ccccc2)c1`, the growth inhibition in assay [1] (setting [7]) was 14%; in assay [1] (setting [8]) it was 45%; in assay [1] (at 50.0 µM), 78.3% (active); in assay [2] (setting [7]), -1%; in assay [2] (setting [8]), 22%; in assay [2] (at 50.0 µM), 46%. Moreover, the growth inhibition is 3% in assay [3] (setting [7]); 38% in assay [3] (setting [8]); 75.8% (active) in assay [3] (at 50.0 µM); 8% in assay [4] (setting [7]); 6% in assay [4] (setting [8]); 42.9% in assay [4] (at 50.0 µM). The growth inhibition was 4% in assay [5] (setting [7]); 32% in assay [5] (setting [8]); 45.8% in assay [5] (at 50.0 µM); 7% in assay [6] (setting [7]); 30% in assay [6] (setting [8]); 56.8% in assay [6] (at 50.0 µM).

For the compound `O=C1c2ccc(S(=O)(=O)O)cc2C(=O)c2ccc(S(=O)(=O)O)cc21`, the growth inhibition in assay [1] (setting [7]) is 3%; in assay [1] (setting [8]) it was 23%; in assay [1] (at 50.0 µM), 49.3%; in assay [2] (setting [7]) it was -1%; in assay [2] (setting [8]) it was 21%; in assay [2] (at 50.0 µM), 25.5%. Besides, the growth inhibition is 5% in assay [3] (setting [7]); 36% in assay [3] (setting [8]); 47.5% in assay [3] (at 50.0 µM); 2% in assay [4] (setting [7]); 26% in assay [4] (setting [8]); -62.8% in assay [4] (at 50.0 µM). The growth inhibition in assay [5] (setting [7]) was 1%; in assay [5] (setting [8]) it was 19%; in assay [5] (at 50.0 µM), 55.4%; in assay [6] (setting [7]), 4%; in assay [6] (setting [8]), 31%; in assay [6] (at 50.0 µM), 74% (active).

As to `Cc1cc2c(Br)cc(Br)c(O)c2nc1C(=O)c1ccccc1`, the growth inhibition in assay [1] (setting [7]) was 23%; in assay [1] (setting [8]), 39%; in assay [1] (at 50.0 µM), 31.8%; in assay [2] (setting [7]) it was 16%; in assay [2] (setting [8]) it was 38%; in assay [2] (at 50.0 µM), 19.5%. Further, the growth inhibition in assay [3] (setting [7]) is 37%; in assay [3] (setting [8]) it was 90% (active); in assay [3] (at 50.0 µM) it was 35.8%; in assay [4] (setting [7]) it was 33%; in assay [4] (setting [8]) it was 80% (active); in assay [4] (at 50.0 µM), 43.9%. For the same compound, the growth inhibition in assay [5] (setting [7]) is 20%; in assay [5] (setting [8]), 87% (active); in assay [5] (at 50.0 µM), 29.9%; in assay [6] (setting [7]), 32%; in assay [6] (setting [8]), 33%; in assay [6] (at 50.0 µM), 21.8%.

With `Cc1cccc(C)c1N=Nc1c(C)nc(N)nc1-c1ccccc1`, the growth inhibition was 0% in assay [1] (setting [7]); 88% (active) in assay [1] (setting [8]); 96.8% (active) in assay [1] (at 50.0 µM); 12% in assay [2] (setting [7]); 95% (active) in assay [2] (setting [8]); 96.4% (active) in assay [2] (at 50.0 µM). The growth inhibition in assay [3] (setting [7]) is 5%; in assay [3] (setting [8]) it was 96% (active); in assay [3] (at 50.0 µM), 95.5% (active); in assay [4] (setting [7]), -4%; in assay [4] (setting [8]) it was 90% (active); in assay [4] (at 50.0 µM) it was 94.3% (active). The growth inhibition is -7% in assay [5] (setting [7]); 93% (active) in assay [5] (setting [8]); 96.3% (active) in assay [5] (at 50.0 µM); -4% in assay [6] (setting [7]); 91% (active) in assay [6] (setting [8]); 95.3% (active) in assay [6] (at 50.0 µM).

For the compound `CC(=O)OC(c1ccc(Cl)cc1)c1ccc(Cl)cc1`, the growth inhibition is -43% in assay [1] (setting [7]); 1% in assay [1] (setting [8]); 16.5% in assay [1] (at 50.0 µM); -11% in assay [2] (setting [7]); -8% in assay [2] (setting [8]); -2% in assay [2] (at 50.0 µM). The growth inhibition in assay [3] (setting [7]) was -7%; in assay [3] (setting [8]), 20%; in assay [3] (at 50.0 µM) it was 18.8%; in assay [4] (setting [7]), -17%; in assay [4] (setting [8]), 4%; in assay [4] (at 50.0 µM) it was 8.85%. Moreover, the growth inhibition in assay [5] (setting [7]) is 2%; in assay [5] (setting [8]), 0%; in assay [5] (at 50.0 µM) it was 0.2%; in assay [6] (setting [7]) it was -22%; in assay [6] (setting [8]) it was 16%; in assay [6] (at 50.0 µM) it was 18.9%.

Source of the values: PubChem BioAssay (NCI).
